Assay outcomes: PubChem BioAssay, National Center for Advancing Translational Sciences (NCATS)
AmpC detergent: AmpC beta-lactamase inhibition with detergent present | AmpC hydrolysis of nitrocefin, absorbance 480 nm, 0.01% Triton | Potency, µM (top dose mostly 114 µM), most hits filed as inhibitors | 370,000 tested, 0.041% active | AID 485294; further: nearly all actives have a fitted effect of over 25% in size
Target sequence (P00811 whole entry, looked up): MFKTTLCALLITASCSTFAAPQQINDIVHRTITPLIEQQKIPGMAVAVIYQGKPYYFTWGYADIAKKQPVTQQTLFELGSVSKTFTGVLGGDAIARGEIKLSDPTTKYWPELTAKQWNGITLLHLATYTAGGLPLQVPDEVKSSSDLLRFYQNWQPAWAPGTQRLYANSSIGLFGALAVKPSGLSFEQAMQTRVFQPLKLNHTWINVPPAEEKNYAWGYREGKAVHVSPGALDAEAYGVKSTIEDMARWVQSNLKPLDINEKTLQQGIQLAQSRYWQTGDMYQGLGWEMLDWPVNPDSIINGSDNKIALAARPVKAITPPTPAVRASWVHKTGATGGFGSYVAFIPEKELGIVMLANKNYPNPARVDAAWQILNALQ
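AmpC (5.3 nM in the dispensed reagent) in 20 mM phosphate pH 7.0 with 0.01% (detergent screen) or 0.0001% Triton X-100 was preincubated with compounds for 15 min at room temperature. Nitrocefin was then added from an 800 uM solution, and hydrolysis was followed at 480 nm.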
AmpC inh no detg: inhibitors of E. coli AmpC beta-lactamase without detergent; P00811; AmpC nitrocefin hydrolysis, absorbance 480 nm, 0.0001% Triton; Potency, µM (top dose mostly 57.1 µM), usual class: inhibitors; 330,000 tested, 0.52% active; AID 485341; further: nearly all actives have a fitted effect of over 20% in size
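AmpC (5.3 nM in the dispensed reagent) in 20 mM phosphate pH 7.0 with 0.01% (detergent screen) or 0.0001% Triton X-100 was preincubated with compounds for 15 min at room temperature. Nitrocefin was then added from an 800 uM solution, and hydrolysis was followed at 480 nm.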
AMA1-RON2 inh: AMA1-RON2 (P. falciparum) interaction inhibition. AlphaScreen AMA1-biotinylated RON2 peptide binding. Potency, µM (top dose mostly 58.2 µM), most hits filed as inhibitors. 360,000 tested, 0.2% active. AID 720542; further: nearly all actives have a fitted effect of over 45% in size
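AMA1 (3D7) with his tag at 25 nM final met compounds first, then biotinylated RON2 peptide at 25 nM; detection used donor plus acceptor beads, 10 µg/mL apiece, read by AlphaScreen after 30 min at room temperature.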
Sm TGR block: blocks Schistosoma mansoni thioredoxin glutathione reductase | purified TGR, DTNB reduction, TNB absorbance 405 nm | Q962Y6 | Potency, µM (titrated, usually from 114 µM), hits mostly inhibitors | 360,000 tested, 3% active; further: nearly all actives have a fitted effect of over 60% in size
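TGR 20 nM + NADPH 100 uM (dispensed conc.), cpd preinc 15 min RT; start with NADPH (500 uM addition) then DTNB (15 mM addition). Kinetic TNB absorbance, 405 nm filter. Four-parameter Hill fit across titration.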
RE007 growth inh: less growth of the S. pombe RE007 Vpr strain | 360,000 tested, 0.21% active | Potency, µM (doses to about 92.2 µM), most hits filed as inhibitors | S. pombe RE007 Vpr strain, BacTiter-Glo ATP luminescence, 24 h; active means well fitted falling curve with a large enough effect; inconclusive means small, poorly fitted or top-dose-only effect; inactive means no such curve, though single readings can be large or run the other way; further: nearly all actives have a fitted effect of over 50% in size
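Fission yeast RE007 carrying one integrated HIV-1 vpr copy, seeded at OD 0.01 in PMG+AL medium with 23 nL pinned compound. Grown 24 h at 30 degrees; viability read by BacTiter-Glo luminescence after 5 min.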
Large screens that a line does not name were inactive. The list is not random: actives were taken first. Their share in the collection is about 3.2%. Unless noted, the call rests on the fitted dose curve; in most records, active means well fitted curve in the direction sought with a large enough effect; inconclusive means small, poorly fitted or top-dose-only effect, or another doubt; inactive means no such curve, though single readings can be large; an effect the other way counts as inactive or inconclusive.

O=C1NC(c2ccc(Br)cc2)Nc2sc3c(c21)CCC3 (stereo unspecified)	none
COc1ccc(Br)cc1CN1C(=O)c2ccccc2C1C(=O)NC1CCCCCC1 (stereo unspecified)	none (no result: AmpC inh no detg, AMA1-RON2 inh, RE007 growth inh)
CN(C)S(=O)(=O)c1cccc(NC(=S)N/N=C/c2ccco2)c1	Sm TGR block 40µM
Cc1nc2c(o1)C(=O)c1ccccc1C2=Nc1ccccc1	RE007 growth inh 7.08µM (no result: AmpC detergent, AmpC inh no detg, Sm TGR block)
O=C1CC(Nc2ccccc2)C(=O)N1c1ccc(N2CCOCC2)cc1 (stereo unspecified)	none
Cc1cc(N2C(=O)C(=O)/C(=C(/O)c3ccccc3)C2c2cccs2)no1 (stereo unspecified)	AmpC detergent inconclusive, Sm TGR block 39.8µM
CCN1C(=O)[C@H]2[C@@H](c3ccc(-c4ccc(F)cc4)c(OC)c3)N3CCC[C@@]3(C(=O)OC)[C@H]2C1=O	Sm TGR block inconclusive
COc1ccc(C(c2oc(CO)cc(=O)c2O)c2oc(CO)cc(=O)c2O)cc1	Sm TGR block 35µM
O=C(C[n+]1ccccc1)Nc1ccccc1Br	Sm TGR block 0.1µM
COC(=O)c1c(-c2cccs2)csc1NC(=O)COc1ccc(C(C)(C)C)cc1	none (no result: AmpC inh no detg, AMA1-RON2 inh, RE007 growth inh)
Cc1ccc(-c2nnc(Nc3ccc(F)cc3)c3ccccc23)cc1S(=O)(=O)N1CCN(C)CC1	none (no result: AmpC inh no detg, AMA1-RON2 inh, RE007 growth inh)
Cn1cccc1CNC(=O)Nc1ccccc1	none
CCOC(=O)C1CCCN(c2c(N3CCN(C)CC3)c(=O)c2=O)C1 (stereo unspecified)	AmpC detergent inconclusive, Sm TGR block 5.62µM
CCOC(=O)N1CCN(c2nc(-c3ccc(Cl)cc3)cs2)CC1	none
COc1ccc(-c2c(C#Cc3ccsc3)c3ccccc3n2C)cc1	Sm TGR block 20µM
CN(CC(=O)NCc1ccc(Cl)cc1)S(=O)(=O)c1ccc2c(c1)c(=O)n(C)c(=O)n2C	none (no result: AmpC inh no detg, AMA1-RON2 inh, RE007 growth inh)
Cc1cc(NC(=S)Nc2ccc(C)c(Cl)c2)n[nH]1	Sm TGR block 7.08µM
CCCCOc1ccc(-c2cc(C(=O)NNC(=S)NCC)c3ccccc3n2)cc1	RE007 growth inh 63.1µM
CSCC[C@H](NC(=O)C1CCN(S(=O)(=O)c2ccc(C)cc2)CC1)C(=O)NCc1ccco1	Sm TGR block 44.7µM
O=C1NC(c2cccnc2)Nc2sc3c(c21)CCCC3 (stereo unspecified)	AmpC detergent inconclusive, Sm TGR block 44.7µM
CCOc1ccc(C(NC(=O)/C=C/c2ccco2)c2ccc(OC)c(OC)c2)cc1 (stereo unspecified)	Sm TGR block 44.7µM
Cc1cc2oc(C(=O)Nc3sc4c(c3C(=O)NCc3ccco3)CCC4)cc(=O)c2cc1C	none (no result: AmpC inh no detg, AMA1-RON2 inh, RE007 growth inh)
C/C(=C\c1ccc(C)o1)C(=O)c1c(C)cc(C)[nH]c1=O	Sm TGR block 17.8µM
C#CCOCCOCCOCCNc1nc(N2CCN(C(=O)CCCCCCCCCCNC(=O)[C@H]([C@@H](C)CC)n3cc(CCCCN=C(N)N)nn3)CC2)nc(N2CCN(C(=O)CCCCCCCCCCNC(=O)[C@H](CCCCN)n3cc(C)nn3)CC2)n1	AMA1-RON2 inh inconclusive, Sm TGR block 39.8µM
CCCSCCCNC(=O)c1sc2nc(C)cc(C)c2c1-n1cccc1	none (no result: AmpC inh no detg, AMA1-RON2 inh, RE007 growth inh)
CCCCOc1cccc(C(=O)O)c1	AmpC detergent inconclusive
CCOC(=O)N1CCN(Cc2nc3cc(NC(=O)c4ccc([N+](=O)[O-])cc4)ccc3n2C(C)C)CC1	none (no result: AmpC inh no detg, AMA1-RON2 inh, RE007 growth inh)
COc1ccc(C(Nc2ccccn2)c2oc(CO)cc(=O)c2O)cc1 (stereo unspecified)	AmpC detergent inconclusive, Sm TGR block 2.8µM
CCc1ccccc1Nc1nn2c(=O)c3ccc(C(=O)NCCC4=CCCCC4)cc3nc2s1	none (no result: AmpC inh no detg, AMA1-RON2 inh, RE007 growth inh)
Cc1ccc(S(=O)(=O)N2CCCCC2C(=O)NCc2ccco2)cc1 (stereo unspecified)	Sm TGR block 20µM
O=C(CCN1CCC(c2ccccc2)C1)c1cccs1 (stereo unspecified)	none
Cc1[nH]c2ccccc2c1/C=N/Nc1cccc(C(=O)O)c1	Sm TGR block 44.7µM
CCOc1ccc(C(=O)NC(=S)Nc2ncccc2C)cc1[N+](=O)[O-]	none
Nc1ccc(Cc2ccc(N)c(O)c2)cc1O	Sm TGR block 39.8µM
O=C(Nc1ccc(N2CCOCC2)cc1)NC1CCCCC1	none
Clc1cccc(-n2cc(-c3ccccc3)c3c(N4CCCCC4)ncnc32)c1	none (no result: AmpC inh no detg, AMA1-RON2 inh, RE007 growth inh)
Cc1cc(/C=C2\C(=O)NC(=S)N(C)C2=O)c(C)n1C1CCCCC1	none
O=C(/C=C/c1cccnc1)/C=C/c1cccnc1	Sm TGR block 3.2µM, RE007 growth inh inconclusive
O=C(C[n+]1ccccc1)Nc1c(Cl)cc(Cl)cc1Cl	Sm TGR block 8.91µM
CCOC(=O)C(C#N)C(Cc1ccccc1)c1ccco1 (stereo unspecified)	Sm TGR block 44.7µM
CN1CCc2cc(O)cc3c2[C@H]1Cc1ccc(O)c(O)c1-3	AMA1-RON2 inh 10µM (no result: AmpC detergent, AmpC inh no detg, Sm TGR block)
CC(C)C(=O)N1CCN(c2nc(-c3ccc(Cl)cc3)cs2)CC1	Sm TGR block 31.6µM, RE007 growth inh inconclusive
O=C(CCN1CCCC1Cc1ccccc1)c1ccc2c(c1)OCCO2 (stereo unspecified)	Sm TGR block 0.316µM, RE007 growth inh 25.1µM (no result: AmpC inh no detg)
CCN1C(=O)[C@@H]2[C@@H](c3ccc(-c4ccc(Cl)c(Cl)c4)c(OC)c3)N3CCC[C@@]3(C(=O)OC)[C@@H]2C1=O	AMA1-RON2 inh inconclusive, Sm TGR block 35.5µM
CN(C(=O)CC1C(=O)NCCN1Cc1cccc(F)c1F)C1CCOCC1 (stereo unspecified)	Sm TGR block inconclusive
CCc1ccccc1NC(=O)CSc1nc2c(c(=O)[nH]1)CN(Cc1ccccc1OC)CC2	none (no result: AmpC inh no detg, AMA1-RON2 inh, RE007 growth inh)
O=C1CC(Nc2ccc(N3CCOCC3)cc2)C(=O)N1C1CCCCC1 (stereo unspecified)	Sm TGR block 39.8µM
CCN(CC)S(=O)(=O)c1cccc(C(=O)N/N=C/c2ccc(O)c(O)c2O)c1	AmpC inh no detg 20µM, Sm TGR block inconclusive
COc1ccccc1N1CCN(c2c(CN3CCCC3)c(=O)oc3ccccc23)CC1	none (no result: AmpC inh no detg, AMA1-RON2 inh, RE007 growth inh)
Cc1ccc(CNC(=O)Nc2ccc(F)cc2F)n1C	AmpC detergent inconclusive, Sm TGR block 31.6µM
O=C(CCN1CCC(c2ccccc2)C1)c1ccccc1 (stereo unspecified)	none
Cc1ccccc1OCC(=O)Nc1ccc(S(=O)(=O)Nc2ncccn2)cc1	none (no result: AmpC inh no detg, AMA1-RON2 inh, RE007 growth inh)
